D2 PAM-1: positive allosteric modulators of human D2 dopamine receptor | potentiation, % at 10 µM | P14416 | HEK293 T-REx D2, calcium flux, EC20 dopamine potentiation | actives 0.34% (n = 340,000);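 active = potentiation over 3 SD above the plate norm, cut at about 30% in these data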; also: 0% is about no effect
Target sequence (P14416 whole entry, looked up): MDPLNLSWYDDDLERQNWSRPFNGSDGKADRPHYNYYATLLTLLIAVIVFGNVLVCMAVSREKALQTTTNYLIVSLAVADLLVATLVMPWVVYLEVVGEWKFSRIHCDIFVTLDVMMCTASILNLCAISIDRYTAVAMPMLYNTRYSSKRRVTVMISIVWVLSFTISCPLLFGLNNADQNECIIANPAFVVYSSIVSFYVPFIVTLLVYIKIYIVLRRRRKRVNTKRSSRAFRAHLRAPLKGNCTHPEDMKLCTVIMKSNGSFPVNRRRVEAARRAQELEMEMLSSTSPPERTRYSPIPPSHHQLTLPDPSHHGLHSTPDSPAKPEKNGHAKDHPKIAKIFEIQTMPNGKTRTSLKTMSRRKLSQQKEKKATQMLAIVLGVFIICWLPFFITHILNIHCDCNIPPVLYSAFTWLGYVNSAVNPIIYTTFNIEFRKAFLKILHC
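Primary screen. Calcium kinetics in induced HEK293 T-REx D2 cells: compound pre-addition 180 s, EC20 dopamine, 180 s more.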
D2 ag-1: activates the human D2 dopamine receptor. HEK293 T-REx D2 cells, calcium flux agonist mode. actives 0.53% (n = 340,000). P14416. activation, % at 2 µM. AID 485358;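 active = activation over 3 SD above normal in the single-dose calcium agonist read, cut at about 30% in these data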; also: 0% is about no effect
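Calcium-flux readout, 1 cycle/sec over 180 s following compound pin transfer, in inducible HEK293 Trex D2 cells (force-coupled); dopamine controls included. Positive calcium responses during this window marked compounds as potential agonists.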
D2 ag-2: human D2 receptor agonism in beta-arrestin assay. P14416. DiscoveRx PathHunter D2 beta-arrestin, luminescence, 90 min; 100% = 57 uM dopamine signal. activation, % (concentration not given with the values). actives 0.084% (n = 360,000). AID 624465; in the data active = activation above about 40%; inconclusive = between about 15% and that limit
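Agonist mode: compounds alone added to overnight-plated D2 PathHunter cells for 90 min at 37 C, with 57 uM final dopamine (EC100) defining full response. Beta-arrestin recruitment detected by chemiluminescent reagent, read after 1 h at ambient temperature.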
D2 PAM-2: potentiates the human D2 dopamine receptor allosterically; P14416; DiscoveRx D2 beta-arrestin cells, luminescence, 90 min; 100% = 57 uM dopamine signal; potentiation, % (concentration not given with the values); actives 0.23% (n = 360,000); AID 624464; in the data active = potentiation above about 50%; inconclusive = mostly about 30% to 49%
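PathHunter D2 cells, attached overnight at 37 deg C, received compound in DMSO plus dopamine at EC20 (50 nM final) for 90 min at 37 deg C. Beta-arrestin recruitment was read as luminescence after 1 h with detection reagent at ambient temperature.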
D2 antag: D2 dopamine receptor (human) antagonism | inhibition, % at 10 µM | P14416 | HEK293 TREx D2 cells, calcium flux, dopamine EC80 | AID 485344 | actives 2% (n = 340,000); in the data active = inhibition above about 30%; inactive = below that, where a call was filed; also: 0% is about no effect
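In this primary screen, negative modulation is detected by tracking calcium flux after an EC80 dopamine challenge in inducible HEK293 T-REx D2 cells preexposed to test compound for 180 s.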
B2AR arrestin: agonists driving beta-arrestin recruitment to human beta2-adrenergic receptor | beta-arrestin recruitment to beta2AR, cell-based reporter | Potency, µM (doses to about 46.1 µM), without a hit: at the highest dose activation, usual class: activators | actives 0.02% (n = 330,000) | P07550; active = well fitted activation curve with a large enough effect; inconclusive = small, poorly fitted or top-dose-only effect;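 also: potency is read from the fitted curve at half-maximal effect; 0% = DMSO controls and full agonism = EC100 isoproterenol or metaproterenol; nearly all actives have a fitted effect of over 65% in size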
* hit, by the source's call; ? = inconclusive; · = not tested or not shown. Compounds with a hit are over-represented: about 2.4% of the library has one in this group of screens.

SMILES	D2 PAM-1	D2 ag-1	D2 ag-2	D2 PAM-2	D2 antag	B2AR arrestin
Cc1cccc(NC(=O)Cn2cnc3sc(C)c(S(=O)(=O)N4CCC(C)CC4)c3c2=O)n1	21.6	-0.5	2.6	2.3	31.6*	0.3%
COc1cccc(C2C(C(=O)Nc3ccc(C)cc3C)=C(C)Nc3nc4ccccc4n32)c1OC (centres undefined)	-6.9	0.2	·	·	·	·
Brc1ccccc1OCCNCc1ccccc1	-20.2	1.3	0.2	-16.6	94.0*	0.0%
COc1ccc(OCC(O)CNC(=O)Nc2cc(C)cc(C)c2)cc1 (centres undefined)	-16.1	-1.1	-5.5	-27.3	30.1*	-0.2%
FC(F)Sc1ccc(NC(=S)NC2CCCCC2)cc1	-3.6	7.6	-0.2	-21.1	-16.5	0.5%
Cc1cc(C)nc(N2CCC(C(=O)NCc3ccco3)CC2)n1	·	·	-1.5	-9.8	·	-0.4%
Cc1ccc(CN(C(=O)COc2ccccc2[N+](=O)[O-])c2ccccn2)cc1	-27.2	·	·	·	·	·
Cc1cc(Br)ccc1OCCNCc1ccccc1	-16.6	0.4	-0.4	-20.1	2.4	0.4%
Cc1ccc([N+](=O)[O-])cc1NC(=O)CN(C1CCCCC1)S(=O)(=O)c1ccc(Cl)cc1	-17.8	0.0	-1.2	-37.2	52.7*	0.3%
CC1CC(C)CN(CCCNC(=O)Cn2cccc2C(=O)c2ccccc2)C1 (centres undefined)	9.6	-0.2	-1.0	-18.8	-16.0	0.3%
COc1ccccc1N1CCN(CCCNc2c(C)c(=O)n(C)c(=O)n2C)CC1	·	·	11.1	-24.5	·	·
Oc1ccc(CN2CCc3ccccc3C2)c2cccnc12	-26.5	-0.9	-10.0	-30.4	65.2*	·
CCN1CCN(c2c(S(=O)(=O)c3ccc(C)c(C)c3)cnc3ccc(F)cc23)CC1	-21.4	-0.7	-4.6	-11.9	37.1*	-0.6%
CC1CCN(Cc2ccc(-c3nnn(CC(=O)NC4CCCCC4)n3)cc2)CC1	-3.4	0.1	-0.8	-10.7	-14.2	0.0%
COc1ccc(C)cc1NC(=O)c1cc2c(=O)n3ccccc3nc2n1C	11.0	0.6	0.1	1.7	12.7	0.4%
O=C(CNCc1ccco1)Nc1ccccc1-n1cccc1	12.3	-0.3	-0.3	-3.6	38.0*	-0.4%
COC(=O)CC1COc2ccccc2N1C(=O)c1ccc(C(C)(C)C)cc1 (centres undefined)	-18.0	33.0*	?	59.1*	6.6	-0.3%
Cc1cc(C)c(C)c(OCCNCc2ccccc2)c1	-16.8	0.7	3.9	-11.7	75.1*	0.5%
Clc1ccc(SCCCN2CCCCC2)cc1	-25.7	-1.0	-2.9	-20.8	38.4*	0.0%
CSc1cccc(NC(=O)/C=C/c2ccccc2)c1	-25.4	0.7	-1.7	-22.8	39.3*	0.2%
CCc1ccc(Nc2nn(-c3ccc(OC(F)(F)F)cc3)nc2C(C)=O)cc1	-13.6	7.5	·	·	·	·
O=C(C1CC1)N1CCc2cc(Br)cc(S(=O)(=O)NCCN3CCOCC3)c21	-16.3	0.3	0.0	-8.6	39.9*	0.1%
O=C(O)C1C2CC3C(OC(=O)C31)C2Cl (centres undefined)	10.3	-0.3	1.9	-3.8	2.1	-1.3%
CCCOc1cccc(NC(=O)OC2CCN(C)CC2)c1	-8.9	1.1	-1.2	2.0	-15.0	-1.6%
COCCn1c(C)cc(O)c(C(c2ccccc2)N2CCCCC2)c1=O (centres undefined)	7.9	-0.2	·	·	·	·
SMILES	D2 PAM-1	D2 ag-1	D2 ag-2	D2 PAM-2	D2 antag	B2AR arrestin
CCOC(=O)c1c(C)[nH]c(C)c1C(=O)COC(=O)[C@@H](NC(=O)c1ccccc1OCC)C(C)C	-1.2	0.6	-0.1	-14.4	-4.0	-0.3%
COc1ccc(C(=O)C2CCCN(Cc3c(O)cccc3OC)C2)cc1OC (centres undefined)	-11.2	0.2	2.9	-24.2	11.9	-0.3%
Cc1ccccc1CSCC(=O)N/N=C/c1cccs1	-0.1	0.1	-2.6	-8.3	-5.7	-0.3%
Cc1cc(C)cc(OCC(=O)N(Cc2ccco2)c2c(N)n(Cc3ccccc3)c(=O)[nH]c2=O)c1	11.3	0.6	-1.5	6.3	15.8	0.1%
CCOC(=O)Nc1sc(NS(=O)(=O)c2ccccc2)nc1C	-6.4	0.1	12.3	86.4*	0.6	-1.4%
Cc1ccc(NC(=O)CN2CCN(C(=O)c3ccco3)CC2)cc1S(=O)(=O)N(C)C	·	·	44.5*	29.6	·	·
Cc1ccc(N(CC(=O)NCc2ccccn2)S(=O)(=O)c2ccccc2)cc1Cl	1.8	0.2	-2.5	-12.0	-13.1	0.0%
CCCN1C(=O)CSC1=Nc1ccccc1	3.3	0.6	1.3	-8.8	5.3	0.0%
CCC1Oc2nc(SC)nnc2-c2ccccc2N1C(=O)c1ccccc1 (centres undefined)	0.5	-0.7	-2.9	-7.4	34.0*	-0.3%
O=C(CSc1ccccn1)Nc1nonc1[N+](=O)[O-]	6.7	1.6	63.4*	-8.1	-14.9	-0.3%
COc1ccc(S(=O)(=O)NCC2CCCO2)cc1NC(=O)c1ccccc1F (centres undefined)	-3.3	0.2	-3.1	-9.0	35.6*	0.3%
C/C=C/C=N/Nc1nc(C)cc(=O)[nH]1	-1.0	1.7	-0.7	-0.9	-6.2	0.0%
Cc1onc(-c2ccccc2)c1C(=O)N(CC(C)C)c1c(N)n(CC(C)C)c(=O)[nH]c1=O	30.1*	·	-2.3	-4.1	·	-0.5%
CC1Cc2ccccc2N1C(=O)Cn1cc([N+](=O)[O-])cn1 (centres undefined)	-1.5	-0.4	-3.5	-3.6	38.7*	0.2%
CCOC(=O)c1c(C)cccc1OCC(N)=O	64.2*	-0.7	-0.2	-17.7	-2.5	-0.8%
O=C(OCc1c(Cl)cccc1Cl)c1ccccn1	5.1	0.3	-2.3	-16.3	34.7*	0.1%
CCC(C)c1ccc(NC(=O)COC(=O)CCNS(=O)(=O)c2cccs2)cc1 (centres undefined)	·	·	2.9	-5.0	·	0.4%
COc1cc(OC)cc(C(=O)N2CCN(c3ccccn3)CC2)c1	3.2	-0.8	4.8	0.8	-3.8	0.3%
Cc1cc2c([nH]c3ccccc32)c2c1OC(C)(C)C=C2	13.7	0.1	14.7	-13.9	42.6*	-0.4%
CCN(Cc1ccccc1)C(=O)C1CCN(Cc2ccc(SC)cc2)CC1	-6.8	-0.3	3.8	-22.4	80.6*	-1.0%
CC(C(=O)N1CCc2ccccc21)N(C)CC(=O)Nc1cccc(F)c1 (centres undefined)	-22.0	5.0	-1.8	-34.0	38.9*	0.1%
CCc1ccc(CN(C)C(=O)c2cc(S(=O)(=O)N3CCOCC3)ccc2N2CCCC2)cc1	1.5	0.7	5.5	-13.5	-9.9	-0.8%
COc1ccc(C(c2nnnn2Cc2ccccc2)N2CCN(C/C=C/c3ccccc3)CC2)cc1 (centres undefined)	·	·	-0.6	-12.8	·	·
COc1cc(Cl)c(NC(=O)CCS(=O)(=O)c2ccc3c(c2)NC(=O)CO3)c(OC)c1	-5.6	1.0	·	·	·	·

Screens deposited in PubChem by National Center for Advancing Translational Sciences (NCATS).
